Bioassay records: PubChem, The Scripps Research Institute Molecular Screening Center
GPR151 activ – human GPR151 activation. PathHunter beta-arrestin GPR151 cells, luminescence. activation, % at 11.2 µM. hit rate 1% among 650,000; in the data active = activation above about 4.9%
FBW7 activator – human FBW7 E3 ligase activation, primary screen | hit rate 0.13% among 650,000 | AlphaScreen FBW7–phospho-cyclin E peptide binding, activator screen | AID 1259310 | Q969H0 | normalized activity (activation), % at 26.1 µM; in the data active = normalized activity above about 1.9%;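 note: purified mutant Fbw7 with reduced substrate affinity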
MITF inh – inhibitors of human MITF; O75030; AlphaScreen MITF homodimerization, bead proximity signal; inhibition, % at 2.6 µM; hit rate 0.91% among 650,000; AID 1259374; in the data active = inhibition above about 50%
Target sequence (O75030 whole entry, looked up): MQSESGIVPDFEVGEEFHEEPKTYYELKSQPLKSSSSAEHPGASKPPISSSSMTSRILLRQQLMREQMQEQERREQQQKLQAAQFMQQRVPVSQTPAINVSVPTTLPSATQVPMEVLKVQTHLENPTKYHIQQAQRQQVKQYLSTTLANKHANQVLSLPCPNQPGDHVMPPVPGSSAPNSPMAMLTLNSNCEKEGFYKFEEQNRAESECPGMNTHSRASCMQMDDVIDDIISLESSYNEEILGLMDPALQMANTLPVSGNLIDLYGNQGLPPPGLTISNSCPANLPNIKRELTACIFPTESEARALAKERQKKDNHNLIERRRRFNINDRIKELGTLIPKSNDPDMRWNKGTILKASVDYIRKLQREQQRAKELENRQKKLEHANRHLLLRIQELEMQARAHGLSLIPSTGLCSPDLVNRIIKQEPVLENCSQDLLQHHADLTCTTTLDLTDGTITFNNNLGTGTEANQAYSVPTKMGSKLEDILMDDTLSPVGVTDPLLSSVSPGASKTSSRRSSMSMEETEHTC
TEAD-YAP block – TEAD-YAP interaction inhibition; HEK-TIYL cells, TEAD-Gal4/YAP UAS-luciferase luminescence; inhibition, % at 9.12 µM; hit rate 1.4% among 640,000; in the data active = inhibition above about 32%
GPR151 conf act – confirmation of human GPR151 activators; shares compounds with GPR151 activ; GPR151 PathHunter beta-arrestin cells, luminescence, 90 min; % of EA-reagent control over plate median; activation, % at 11.2 µM; 6,700 tested, under 10 active;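 active = mean percent activation across replicates above the confirmation screen cutoff of 4.91%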
GPR119 ag – counter-screen for GPR151 activators: effect on human GPR119; GPR119 PathHunter beta-arrestin cells, luminescence, 90 min; 0 = compound-well median, 100 = enzyme-acceptor control; hit rate 0.3% among 6,700; activation, % at 11.2 µM; AID 1508611; shares compounds with GPR151 activ;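 active = mean percent activation in the counterscreen above 29.09%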;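 note: counterscreen on off-target GPR119 to flag nonselective hits from the GPR151 activator screen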
Hits are given with their value; - = inactive; . = no result shown; ! = not active in a repeat. Rows were chosen to be rich in hits. Some 3.5% of all compounds tested hit in one or more screens of this group.

SMILES | GPR151 activ | FBW7 activator | MITF inh | TEAD-YAP block | GPR151 conf act | GPR119 ag
Cc1ccc(NC(=O)C2CCN(S(C)(=O)=O)CC2)cc1 | 10 | - | - | - | - | -
CC(C)SC(=N)N | - | - | - | . | . | .
CCCOc1ccccc1/C=C1/C(=O)ON=C1C | 7.4 | - | - | - | - | -
O=C(NCCc1ccc(F)cc1)c1ccc([N+](=O)[O-])cc1 | - | - | - | - | . | .
CC(C)c1ccc(NC(=O)C(c2ccccc2)N(C)C(=O)c2ccc(=O)[nH]c2)cc1 (stereo not given) | 8.7 | - | - | - | - | -
COc1ccc(CCN2CCC(Nc3nc4ccccc4n3Cc3ccc(F)cc3)CC2)cc1 | 9.2! | - | - | - | - | -
COC(=O)COc1ccc(S(=O)(=O)Nc2ccc(NC(C)=O)cc2)cc1C | 6.2 | - | - | - | - | -
Cc1nc(N2CCC(C)CC2)nc(N2CCN(c3ccccc3)CC2)c1[N+](=O)[O-] | - | - | - | - | . | .
CCCCC/C=C/C=C1/C(=O)C[C@H](O)[C@@H]1C/C=C\CCCC(=O)O | 5.6 | . | - | . | - | -
Cc1cc(C)n(C(=O)/C=C/c2ccccc2)n1 | - | - | - | - | . | .
Cc1ccc(N2C(=O)SC(Nc3ccc(F)cc3)C2=O)cc1 (stereo not given) | 5.4 | - | - | - | - | -
Cc1ccc(NC(=O)Cn2nnc(-c3ccccc3NC(=O)c3cnccn3)n2)cc1 | - | - | - | - | . | .
CC[C@H](Cn1nnc2ccccc2c1=O)NC(=O)Cc1ccccc1F | - | - | - | - | . | .
O=C(O)c1cccc(N/N=C/c2ccccn2)c1 | - | - | - | - | . | .
Clc1ccc(CCNc2ncnc3c2cnn3-c2ccc(Cl)cc2)cc1 | - | - | - | - | . | .
Cc1cccc(OCCCN2CCOCC2)c1C | 5.1 | - | - | - | - | -
O=c1[nH]c(=S)[nH]c2c1cnn2-c1ccccc1 | - | - | - | - | . | .
COc1ccc(C(=O)OCCCC(=O)c2ccc(F)cc2)cc1[N+](=O)[O-] | - | - | - | - | . | .
Cc1ccc2c(c1)c(=O)c1ccccc1n2CCCC(=O)Nc1ccc(Br)cn1 | 17 | - | - | 38 | - | -
O=C(COc1ccc(Cl)cc1)Nc1ccccn1 | 9.2 | - | - | 49 | - | -
O=C(N/N=C/c1cc([N+](=O)[O-])ccc1O)C(=O)Nc1ccccc1OC(F)(F)C(F)F | - | - | - | - | . | .
CCN(c1ccccc1)S(=O)(=O)c1ccc(F)c(C(=O)Nc2cc(Cl)cc(Cl)c2)c1 | - | - | - | - | . | .
Cc1cc(/C=N/n2cnnc2)c(C)n1-c1ccc(Cl)cc1Cl | 5.3 | - | - | - | - | -
CC(C)n1cnc2c(NCc3cccc(C(F)(F)F)c3)nc(Nc3ccncc3)nc21 | 5.9 | - | - | - | - | -
Cc1ccc(/C=N/NC(=O)c2cc(-c3ccccc3)n[nH]2)cc1 | - | - | - | - | . | .
SMILES | GPR151 activ | FBW7 activator | MITF inh | TEAD-YAP block | GPR151 conf act | GPR119 ag
Cc1sc(NC(=O)CN(Cc2ccc(F)cc2)C(=O)c2ccccc2)c(C(N)=O)c1C | - | - | - | - | . | .
Cc1ccc(NC(=O)N2CCC(C(=O)NCCC3=CCCCC3)CC2)cc1 | 5.0 | - | - | - | - | -
O=C(Cc1cc(=O)[nH][nH]1)N/N=C/C=C/c1ccccc1 | 5.3 | - | - | - | - | -
COC(=O)c1c(-c2ccc(OC)c(OC)c2)csc1NC(=O)CCC(=O)O | - | - | - | - | . | .
COc1cc(/C=N/n2cnnc2)ccc1OC(=O)c1cccs1 | - | - | - | - | . | .
O=C(CSc1nc2cc(Cl)ccc2s1)Nc1ccc(Cl)cc1 | - | - | - | - | . | .
C=CCNC(=O)c1sc(=S)n(CCc2ccccc2)c1N | 5.2 | - | - | - | - | -
O=C1c2ccccc2NC2(C(=O)N(Cc3cccc4ccccc34)c3ccccc32)N1c1ccccc1 (stereo not given) | 7.0 | - | - | - | - | -
Cc1[nH]c2ccccc2c1C(=O)CSc1nc(N)cc(=O)[nH]1 | 5.8 | - | - | - | - | -
Cc1ccc(CNC(=O)CSC2=Nc3ccccc3C3=NC(C(C)C)C(=O)N23)cc1 (stereo not given) | - | - | - | - | . | .
CSc1cccc(NC(=O)CCSc2ccccc2)c1 | - | - | - | - | . | .
CCCn1c(=O)c2ccccc2n2c(SCC(N)=O)nnc12 | - | - | - | - | . | .
OCc1ccccc1NC(=S)Nc1cccnc1 | 5.8 | - | - | - | - | -
CCn1c(SCC(=O)NCc2cccs2)nnc1-c1cccs1 | 6.9 | - | - | - | - | -
CC(C)(C)c1ccc2c(c1)N(CC(=O)NC1CCCCCC1)C(=O)CO2 | 5.5 | - | - | - | - | -
Cn1nccc1Nc1nc(NC2CC2)c2[nH]cnc2n1 | - | - | - | - | . | .
Cc1ccc(CNC(=O)c2cc(Sc3ccc(Cl)cc3)nc3ccccc23)cc1 | - | - | - | - | . | .
Cc1ccc(OCCNC(=O)C(=O)NCc2ccco2)cc1 | 6.5 | - | - | 33 | - | -
CC(C)(C)NS(=O)(=O)c1cc(Br)cnc1N | - | - | - | - | . | .
COc1ccccc1CNS(=O)(=O)c1ccc2c(c1)oc(=O)n2C | 5.9 | - | - | - | - | -
Cc1ccc(NC(=O)CSc2nnc(C)s2)c(C)c1 | - | - | - | - | . | .
CCN(c1ccccc1)c1ncnc2c1cnn2C | 5.0 | - | - | - | - | -
FC(F)(F)c1ccc(Cn2cnc3c(Nc4ccccc4)nc(Nc4ccccc4)nc32)cc1 | 6.2 | - | - | - | - | -
CC(C)Sc1ncnc2c1c(-c1ccccc1)cn2-c1cccc(F)c1 | - | - | - | - | . | .
CCN(CC)S(=O)(=O)c1ccc(OCc2ccccc2C#N)c([N+](=O)[O-])c1 | 5.0 | - | - | - | - | -
SMILES | GPR151 activ | FBW7 activator | MITF inh | TEAD-YAP block | GPR151 conf act | GPR119 ag
CC(=O)NC1C(Oc2ccccc2C)OC2COC(C)(C)OC2C1O (stereo not given) | - | - | - | - | . | .
c1ccc(CNc2cc(-c3ccncc3)nc(-c3ccccn3)n2)cc1 | - | - | - | - | . | .
CCCNC(=O)c1cccc(-c2ccc(N3CCN(C)CC3)cc2)n1 | - | - | - | - | . | .
CC(=O)N(c1cccc2ccccc12)C1C=CS(=O)(=O)C1 (stereo not given) | 4.9 | - | - | - | - | -
CC1CCN(c2nc3c(c(=O)[nH]2)CCN(Cc2cccc4nccnc24)C3)CC1 | 7.4 | - | - | - | - | -
Cc1ccc(-c2cc(C(=O)N/N=C/c3cccc(Br)c3)n[nH]2)o1 | 7.5 | - | - | - | - | -
